Screening results (PubChem)
In the library only some 8.5% were active in any assay of this set; here they are far more common.
NPSR antag – antagonists of human neuropeptide S receptor cAMP signaling; hit rate 1% among 220,000; Potency, µM (top dose mostly 38.3 µM), for inactives: at the top dose activity change, negative = inhibition, actives largely listed as inhibitors; AID 1461; CHO-NPSR cells, cAMP TR-FRET, antagonist mode; further: potency means the concentration at half of the fitted maximal effect; nearly all actives have a fitted effect of over 50% in size
Coupling enz – coupling enzyme interference in Giardia aldolase counter-screen; coupling enzyme system counterscreen, AmpLite Red fluorescence; activity change, negative = inhibition, % at 58.2 µM, hits read low; hit rate 0.67% among 290,000; AID 2472; in the data active means activity change below about -30%
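Final compound at 57.5 uM, incubated 10 min at RT with coupling enzyme reagent (glyceraldehyde-3-phosphate), then 20 min with substrate and AmpLite Red detection. Fluorescence read at 525/598 nm; tests interference with the coupling assay, not aldolase inhibition.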
GoLoco inh red – inhibitors of human Gai1-RGS12 GoLoco interaction (red fluorophore) | P63096 | Gai1:RGS12 GoLoco peptide FP, rhodamine, 10 min | Potency, µM (series often up to 61.6 µM), for the others: top-dose activity, negative = inhibition, actives largely listed as inhibitors | hit rate 0.44% among 230,000; active means well fitted inhibition curve with a large enough effect, not every such curve was filed as active; inactive means no such curve, though single readings can be large or run the other way; further: potency means the concentration at half of the fitted maximal effect; nearly all actives have a fitted effect of over 30% in size
Target sequence (P63096 whole entry, looked up): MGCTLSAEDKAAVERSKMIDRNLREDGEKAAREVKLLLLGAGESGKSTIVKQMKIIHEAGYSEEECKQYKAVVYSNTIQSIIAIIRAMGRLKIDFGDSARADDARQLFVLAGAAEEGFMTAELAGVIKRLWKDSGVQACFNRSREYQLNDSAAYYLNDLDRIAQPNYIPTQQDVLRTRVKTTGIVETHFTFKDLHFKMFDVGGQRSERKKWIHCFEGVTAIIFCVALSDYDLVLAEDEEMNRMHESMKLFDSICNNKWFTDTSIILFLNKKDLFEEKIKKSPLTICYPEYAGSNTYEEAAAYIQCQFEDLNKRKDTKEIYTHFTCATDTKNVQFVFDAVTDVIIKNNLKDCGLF
ALDH1A1 inh – blocks purified human ALDH1A1 activity | P00352 | Purified ALDH1A1, NADH fluorescence, propionaldehyde substrate | Potency, µM (titrated, usually from 75.3 µM), for inactives: top-dose activity, negative = inhibition, actives largely listed as inhibitors | hit rate 7.3% among 220,000; active means well fitted inhibition curve with a large enough effect, not every such curve was filed as active; inconclusive means small, poorly fitted or top-dose-only effect, or another doubt; inactive means no such curve, though single readings can be large or run the other way;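 further: potency means the concentration at half of the fitted maximal effect; plate controls were no enzyme wells and a reference inhibitor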
JMJD2E inh – JMJD2E (human) inhibition. B2RXH2. JMJD2E catalytic domain, FDH-coupled NADH fluorescence (FDH is formaldehyde dehydrogenase). Potency, µM (titrated, usually from 57.1 µM), for the others: top-dose activity change, negative = inhibition, actives largely listed as inhibitors. hit rate 1.6% among 230,000; active means well fitted inhibition curve with a large enough effect, not every such curve was filed as active; inconclusive means small, poorly fitted or top-dose-only effect, or another doubt; inactive means no such curve, though single readings can be large or run the other way;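 further: potency means the concentration at half of the fitted maximal effect; 0% = wells with enzyme and -100% = buffer wells without enzyme; nearly all actives have a fitted effect of over 50% in size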
Sfp inh – inhibitors of Bacillus subtilis Sfp phosphopantetheinyl transferase | Potency, µM, for inactives: largest response in the series, negative = inhibition, usual class: inhibitors | hit rate 3.5% among 310,000 | Q9F4F7 | Biochemical Sfp PPTase activity, qHTS;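 further: the enzyme is Sfp with the accession as filed and its product quenches rhodamine fluorescence; potency means the concentration at half of the fitted maximal effect; 0% = enzyme reaction without inhibitor and -100% = no enzyme wells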
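Fluorescence-quenching assay with 15 nM Sfp, 5 uM rhodamine-CoA and 12.5 uM BHQ-2-labelled ybbR peptide in pH 7.6 Hepes/MgCl2 buffer. Enzyme was pre-incubated with compound for 15 min at room temperature. Rate was taken from the 30-min fluorescence change (525/598 nm).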
* = called active by the depositor; [ ] = dose if it differs, or a comment. Unless noted, the call rests on the fitted dose curve; in most records, active means well fitted curve in the direction sought with a large enough effect; inconclusive means small, poorly fitted or top-dose-only effect, or another doubt; inactive means no such curve, though single readings can be large; an effect the other way counts as inactive or inconclusive. Unless noted, on the % scale 0 is the no-effect control and ±100 the full control effect.

What do the screens show for `O=C(c1ccco1)N1CCC2(CCCN(c3ccncc3)C2)CC1`?
Coupling enz: 3.4; GoLoco inh red: -7.2%; ALDH1A1 inh: 3.55µM*; Sfp inh: -4.1%

What do the screens show for `O=C(Nc1ccccc1)C1=C[C@@H](c2ccc(Br)cc2)C[C@@H](OCCCCO)O1`?
NPSR antag: 52.7%; Coupling enz: -4.4; GoLoco inh red: 58.3%; ALDH1A1 inh: 7.94µM*; JMJD2E inh: -6.7%; Sfp inh: 6.2%

Results for CC(=O)N1CCC2(CC1)C(C#N)=C(N)Oc1n[nH]c(CSc3ccc(C)cc3)c12 ?
NPSR antag: -8.3%[46.1 µM]; Coupling enz: 3.2; GoLoco inh red: 8.9%; ALDH1A1 inh: 10µM*; JMJD2E inh: -11.3%; Sfp inh: 13.5%

Results for S=c1[nH]c(-c2ccccc2)cn1-c1ccccc1 ?
Coupling enz: 3.3; Sfp inh: inconclusive

Results for COc1ccc(C(=O)/C=C2/C(=O)Nc3ccccc32)c(OC)c1 ?
Coupling enz: 0.2; Sfp inh: 56.2µM*

Results for CCOC(=O)c1[nH]c2ccccc2c1NC(=O)Nc1ccc(OC)cc1 ?
NPSR antag: -0.9%[46.1 µM]; Coupling enz: 1.6; GoLoco inh red: 2.8%; ALDH1A1 inh: -10.4%; JMJD2E inh: -19.1%; Sfp inh: -22.5%

How did [O-]/C(=C(\C(=S)NCc1ccccc1)[n+]1ccccc1)c1ccc(Cl)s1 do in these assays?
NPSR antag: -8.6%; Coupling enz: 2.5; GoLoco inh red: 24.8%; ALDH1A1 inh: 17.8µM*; JMJD2E inh: 7.0%; Sfp inh: -36.0%

How did COc1ccc(/C(C)=N/NC(=O)CNC(=O)/C=C\c2ccccc2)c(OC)c1 do in these assays?
Coupling enz: 0.5; Sfp inh: -2.2%

How did O=C1CCCC(O)=C1C(C#Cc1ccccc1)C1=C(O)CCCC1=O do in these assays?
NPSR antag: -16.9%[46.1 µM]; Coupling enz: -2.1; GoLoco inh red: -36.5%; ALDH1A1 inh: 6.31µM*; JMJD2E inh: inconclusive; Sfp inh: -77.1%

Results for Cc1cc(=O)oc2c(C)c(OCC(=O)c3ccccc3)ccc12 ?
Coupling enz: 1.3; Sfp inh: 22.0%

Results for COc1ccc(C)cc1NC(=O)CN1CCN(c2ccccc2F)CC1 ?
NPSR antag: inconclusive; Coupling enz: 0.9; GoLoco inh red: 8.4%; ALDH1A1 inh: inconclusive; JMJD2E inh: 1.4%; Sfp inh: -2.8%

Results for COc1ccc(CN(C(=O)/C=C/c2ccco2)C2CCS(=O)(=O)C2)cc1OC (configuration not stated) ?
Coupling enz: 0.8; Sfp inh: 50.1µM*

How did CCn1c(SCC(=O)N/N=C(\C)c2ccco2)nnc1-c1ccccc1 do in these assays?
NPSR antag: -2.9%; Coupling enz: 0.1; GoLoco inh red: 5.5%; ALDH1A1 inh: 11.2µM*; JMJD2E inh: 5.9%; Sfp inh: 16.4%

Results for CC(=O)Nc1ccc(S(=O)(=O)N2CCN=C2SCc2ccccc2C)cc1 ?
Sfp inh: 20.8%

How did CCOC(=O)N1CCN(c2ncnc3c2oc2nc(C(C)C)c4c(c23)CCC4)CC1 do in these assays?
NPSR antag: -7.7%[46.1 µM]; Coupling enz: 4.4; GoLoco inh red: -2.2%; ALDH1A1 inh: 1µM*; JMJD2E inh: 2.4%; Sfp inh: -7.8%

What do the screens show for `COc1ccc(-c2nn(-c3ccccc3)cc2/C=C2/SC(=S)N(CCC(=O)O)C2=O)cc1`?
Coupling enz: -0.7; Sfp inh: -6.7%

How did Cc1cc(NC(=O)c2ccc3c(c2)C(=O)N(CCC(C)C)C3=O)no1 do in these assays?
NPSR antag: -20.6%[46.1 µM]; Coupling enz: 3.1; GoLoco inh red: 1.7%; ALDH1A1 inh: inconclusive; JMJD2E inh: -0.2%; Sfp inh: 18.5%
